Test results from PubChem BioAssay AID434958 (Southern Research Specialized Biocontainment Screening …, 2010).
The campaign covered roughly 1,200 compounds. About 400 (33%) were called active. No rule for the calls is given here. Not all results are given here. Measured potencies and affinities stand elsewhere.

test: mammalian cell cytotoxicity, dose response, cytotoxicity control (AID 434958); conditions: cytotoxicity counter-screen; series mostly up to 40 µM;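 also: cells exposed to compound for 72 hours before readout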

Question: For `COc1ccc(NC(=O)CCc2ccccc2)cc1NC(=O)c1ccco1`, which outcome is on record?
Answer: inactive

Question: Which outcome does the source give for `C=CCOc1ccc(C2N3CC4(C)CN2CC(CCC)(C3)C4=O)cc1` (stereo unspecified) here?
Answer: inactive

Question: With `CC(C(=O)Nc1nc2ccccc2[nH]1)N1C(=O)C2CC=CCC2C1=O` (stereo unspecified) as the molecule, how does the outcome read?
Answer: inactive

Question: Which outcome does the source give for `CCC(=O)NC(=S)Nc1ccc(-c2nc3ccccc3s2)cc1` here?
Answer: inactive

Question: For `CCOc1ccc(S(=O)(=O)n2nnc3ccccc32)cc1C(C)C`, which outcome is on record?
Answer: inactive

Question: With `COC(=O)c1c(-c2ccc(OC)cc2)oc2ccc(-c3cc(OC)c(OC)c(OC)c3)cc12` as the molecule, how does the outcome read?
Answer: inactive

Question: With `O=C(NCCC1=CCCCC1)NC1CCCCC1` as the molecule, how does the outcome read?
Answer: inactive

Question: With `CCC1CCCCN1C(=O)CSc1nnc(-c2ccc(Cl)s2)o1` (stereo unspecified) as the molecule, how does the outcome read?
Answer: inactive

Question: Which outcome does the source give for `O=C(NCc1ccco1)c1cc2n(n1)C(C(F)(F)F)CC(c1ccc(F)cc1)N2` (stereo unspecified) here?
Answer: inactive

Question: With `O=C(CN1CCN(c2ccccn2)CC1)Nc1ccc(Cl)c(C(F)(F)F)c1` as the molecule, how does the outcome read?
Answer: inactive

Question: With `N#Cc1ccc(NC(=O)COC(=O)C2=COCCO2)cc1` as the molecule, how does the outcome read?
Answer: inactive

Question: Which outcome does the source give for `CCOC(=O)c1c(C)oc2c1c(CN1CCN(C(=O)OCC)CC1)c(O)c1ccccc12` here?
Answer: inactive

Question: With `COc1cc2c(cc1OC)C(c1ccccc1)CC2=O` (stereo unspecified) as the molecule, how does the outcome read?
Answer: inactive

Question: With `Cc1ccccc1Cn1cc(NC(=O)CSc2nc3c(c(C(F)(F)F)n2)CCc2ccccc2-3)cn1` as the molecule, how does the outcome read?
Answer: inactive

Question: Which outcome does the source give for `CCO[C@H]1OC(C(=O)NCc2nc3ccccc3[nH]2)=C[C@@H](c2cn(C(C)=O)c3ccccc23)[C@@H]1CCCO` here?
Answer: inactive

Question: Which outcome does the source give for `CCCc1c(C)nc2c(OC)cccc2c1SCC(=O)O` here?
Answer: inactive

Question: Which outcome does the source give for `O=C(O/N=C\c1ccc(N2CCCCC2)c([N+](=O)[O-])c1)c1c(F)cccc1F` here?
Answer: inactive

Question: With `c1ccc2c(c1)Cn1nc(Cc3nc4c(s3)CCCC4)nc1-2` as the molecule, how does the outcome read?
Answer: inactive

Question: For `COc1ccc2nc(NC(=O)NC3CCCCC3)sc2c1`, which outcome is on record?
Answer: inactive

Question: Which outcome does the source give for `CC(=O)c1ccc(N2CCN(c3ncc(C(F)(F)F)cc3Cl)CC2)cc1` here?
Answer: inactive

Question: For `O=C(Nc1ccc(Cl)cc1F)c1cccc2ccccc12`, which outcome is on record?
Answer: inactive

Question: With `CCc1ccccc1NC(=O)CNC(=O)c1cc(C2CC2)nn1-c1ccccc1` as the molecule, how does the outcome read?
Answer: inactive

Question: With `O=C(NCc1ccc2c(c1)OCO2)Nc1ccc2ccccc2c1` as the molecule, how does the outcome read?
Answer: inactive

Question: Which outcome does the source give for `CCN(CC)C(=O)CSc1nnc2nnc3cc(OC)ccc3n12` here?
Answer: inactive

Question: For `CN1C/C(=N\S(=O)(=O)c2ccccc2)N(C)C1=O`, which outcome is on record?
Answer: inactive

Question: Which outcome does the source give for `Cn1cccc1/C=C1/C(=O)NC(=O)N(Cc2ccc(F)cc2)C1=O` here?
Answer: inactive

Question: For `COCCNC(=S)N/N=C1\CC(C)CC(C)(C)C1` (stereo unspecified), which outcome is on record?
Answer: inactive

Question: Which outcome does the source give for `CC(=O)Nc1cccc(-n2nnc(SCC(=O)Nc3ccc(F)c(Cl)c3)n2)c1` here?
Answer: inactive

Question: Which outcome does the source give for `COC(=O)CN1C(CN2CCOCC2)=Nc2ccc(Br)cc2C1c1ccccc1` (stereo unspecified) here?
Answer: inactive

Question: With `CSc1ccc(/C=C/C(=O)Nc2ccccc2)cc1` as the molecule, how does the outcome read?
Answer: inactive

Question: For `CCOc1ccc(N2C(=O)CC(N)C2=O)cc1` (stereo unspecified), which outcome is on record?
Answer: inactive

Question: Which outcome does the source give for `O=C(NC1CCCCCCC1)c1ccc(Br)cc1` here?
Answer: inactive

Question: For `CCCC(C)NC(=O)c1ccc(OCc2ccc(Cl)cc2)c(OC)c1` (stereo unspecified), which outcome is on record?
Answer: inactive

Question: Which outcome does the source give for `Cc1ccc(C)c(N2CCN(C3CCCC(C)C3)CC2)c1` (stereo unspecified) here?
Answer: inactive

Question: Which outcome does the source give for `O=C(Nc1ccc(Cl)cc1)C1CC2CCCC(C1)C2=O` (stereo unspecified) here?
Answer: inactive

Question: Which outcome does the source give for `Cc1ccc(NC(=O)CSc2n[nH]c(-c3ccco3)n2)cc1` here?
Answer: inactive

Question: With `CCCC(C(=O)N1CCOCC1)N1C(=O)C2C3C=CC(C3)C2C1=O` (stereo unspecified) as the molecule, how does the outcome read?
Answer: inactive

Question: With `Cc1ccc(C(=O)Nc2c(C)cc(C)c3cccnc23)cc1` as the molecule, how does the outcome read?
Answer: inactive

Question: For `Cc1c(C(=O)c2ccccc2)oc2ccc3ccccc3c12`, which outcome is on record?
Answer: inactive

Question: With `COCCOC(=O)c1c(C)oc2ccc(OC(=O)c3c(OC)cccc3OC)cc12` as the molecule, how does the outcome read?
Answer: inactive

Question: Which outcome does the source give for `COc1ccc(-c2c(-c3ccsc3)oc3ccc(N4CCOCC4)cc23)cc1` here?
Answer: inactive

Question: With `Cc1nn(C)c(C)c1C1C(C#N)=C(N)OC2=C1C(=O)CCC2` (stereo unspecified) as the molecule, how does the outcome read?
Answer: inactive

Question: For `Cc1cccnc1NC(=O)c1cc2ccccc2oc1=O`, which outcome is on record?
Answer: inactive

Question: With `Cc1ccc(C)c(NC(=O)C2Cc3ccccc3CN2C(=O)OCc2ccccc2)c1` (stereo unspecified) as the molecule, how does the outcome read?
Answer: inactive

Question: For `CNc1ccccc1NC(=O)C1CCCN1C(=O)OCc1ccccc1` (stereo unspecified), which outcome is on record?
Answer: inactive

Question: Which outcome does the source give for `O=C(NC(=S)N1CCOCC1)c1ccc([N+](=O)[O-])cc1` here?
Answer: inactive

Question: Which outcome does the source give for `NC(=O)CN1C(=O)C(O)(CC(=O)/C=C\C=C\c2ccccc2)c2ccccc21` (stereo unspecified) here?
Answer: inactive

Question: With `C=CCC(Nc1ccccc1)C12C=CC(O1)C(C(=O)OC)=C2C(=O)OC` (stereo unspecified) as the molecule, how does the outcome read?
Answer: inactive

Question: For `COc1cc(C(=O)N/N=C/c2ccc(OC(=O)c3cccc(C)c3)cc2)ccc1O`, which outcome is on record?
Answer: inactive

Question: For `COc1ccc2ccccc2c1/C=N/NC(=O)c1cccc(C)c1`, which outcome is on record?
Answer: inactive

Question: For `Cc1ccccc1NC(=O)/C(C#N)=C\c1cc(C)n(-c2ccc(C(=O)O)cc2)c1C`, which outcome is on record?
Answer: inactive

Question: Which outcome does the source give for `O=C(COc1ccc2ccccc2c1)Nc1nc2ccccc2[nH]1` here?
Answer: inactive

Question: Which outcome does the source give for `Cc1cc(C)c(OCC(=O)Nc2nc3ccccc3[nH]2)c(C)c1` here?
Answer: inactive

Question: With `Cc1ccc(SCc2c(C#N)c3ccccc3n2C)cc1` as the molecule, how does the outcome read?
Answer: inactive

Question: With `Clc1ccc(Cn2cc(/C=N/n3cnnc3)c3ccccc32)cc1` as the molecule, how does the outcome read?
Answer: inactive

Question: With `Nc1nc(Sc2ncccc2[N+](=O)[O-])n[nH]1` as the molecule, how does the outcome read?
Answer: inactive

Question: With `Cc1nnnn1/C(=C\c1ccccc1)C(=O)OCC(=O)NC1CCCCC1` as the molecule, how does the outcome read?
Answer: inactive

Question: For `CCOC(=O)CNC(=O)CSc1ncnc2c1cnn2Cc1ccccc1`, which outcome is on record?
Answer: inactive

Question: For `Cc1cc(C)n(-c2nc3ccccc3c(=O)n2OCC(=O)N(C)C)n1`, which outcome is on record?
Answer: inactive

Question: Which outcome does the source give for `CC1CCN(C(=S)NC(=O)c2ccccc2)CC1` here?
Answer: inactive

Question: With `CCc1cc2c(=O)nc3n(c2s1)Cc1ccccc1/C3=C(/O)c1ccc(F)cc1` as the molecule, how does the outcome read?
Answer: inactive

Question: For `CCC(CC)c1nnc(NC(=O)c2cc(-c3ccccc3)nc3ccccc23)s1`, which outcome is on record?
Answer: inactive

Question: Which outcome does the source give for `CCCSc1nnc(NC(=O)c2sc3nc(-c4cccs4)ccc3c2N)s1` here?
Answer: inactive

Question: With `COc1cc(OC)c(OC)cc1/C=C1\CCC(C2CCCC2)C1=O` (stereo unspecified) as the molecule, how does the outcome read?
Answer: inactive

Question: Which outcome does the source give for `O=C(NCc1ccc2c(c1)OCO2)C(=O)NC1CCCCC1` here?
Answer: inactive

Question: For `CCCCn1nc2cc(C(=O)NCC34CC5CC(CC(C5)C3)C4)ccc2c1OCC`, which outcome is on record?
Answer: inactive

Question: Which outcome does the source give for `O=C(OCC(=O)c1c[nH]c2ccccc12)c1cccc([N+](=O)[O-])c1` here?
Answer: inactive

Question: Which outcome does the source give for `O=C(CSc1nnc(-c2ccncc2)o1)c1cccc([N+](=O)[O-])c1` here?
Answer: inactive

Question: For `O=C(Cn1nnc2c(cnn2-c2ccccc2)c1=O)N1CCN(c2ccccc2F)CC1`, which outcome is on record?
Answer: inactive

Question: For `CCOC(=O)c1nn(-c2ccc(Cl)cc2)cc1O`, which outcome is on record?
Answer: inactive

Question: Which outcome does the source give for `CCN(CCNC(=O)Nc1ccc(Cl)cc1)c1ccccc1` here?
Answer: inactive
